Like-named read-outs stand apart in the source and are kept apart here.
Experiments:
ADCK3 = test system: ADCK3; set-up: species or system human, MV4-11 + K-562 + COLO205 + SK-N-BE2 + OVCAR-8; conditions: read-out: apparent Kd, compound concentrations: 100 nM and 1000 nM (sheet 'Samples'), n = 1
IRAK3 = test system: IRAK3; set-up: species or system human, MV4-11 + K-562 + COLO205 + SK-N-BE2 + OVCAR-8; conditions: read-out: apparent Kd; compound concentrations: 100 nM and 1000 nM (sheet 'Samples'), CATDS: 0.24255292072304399; n = 1
LIMK1 = test system: LIMK1; set-up: species or system human, MV4-11 + K-562 + COLO205 + SK-N-BE2 + OVCAR-8; conditions: read-out: apparent Kd; compound concentrations: 100 nM and 1000 nM (sheet 'Samples'), CATDS: 0.14732071058877899; n = 1
NEK1 = test system: NEK1; set-up: species or system human, MV4-11 + K-562 + COLO205 + SK-N-BE2 + OVCAR-8; conditions: read-out: apparent Kd; compound concentrations: 100 nM and 1000 nM (sheet 'Samples'), CATDS: 0.13907038524561799; n = 1
NUAK2 = test system: NUAK2; set-up: species or system human, MV4-11 + K-562 + COLO205 + SK-N-BE2 + OVCAR-8; conditions: read-out: apparent Kd; compound concentrations: 100 nM and 1000 nM (sheet 'Samples'), CATDS: 0.15992761786182699; n = 1
Q6ZSR9 = Q6ZSR9 (human, UniProt Q6ZSR9); set-up: species or system MV4-11 + K-562 + COLO205 + SK-N-BE2 + OVCAR-8; conditions: read-out: apparent Kd; compound concentrations: 100 nM and 1000 nM (sheet 'Samples'), CATDS: 0.17489786753405201; n = 1
ADRBK1 = test system: ADRBK1; set-up: species or system human, MV4-11 + K-562 + COLO205 + SK-N-BE2 + OVCAR-8; conditions: read-out: apparent Kd; compound concentrations: 100 nM and 1000 nM (sheet 'Samples'), CATDS: 4.7657416287883198E-2; n = 1
AKT1 = test system: AKT1; set-up: species or system human, MV4-11 + K-562 + COLO205 + SK-N-BE2 + OVCAR-8; conditions: read-out: apparent Kd, compound concentrations: 100 nM and 1000 nM (sheet 'Samples'), n = 1
CSNK1A1 = test system: CSNK1A1; set-up: species or system human, MV4-11 + K-562 + COLO205 + SK-N-BE2 + OVCAR-8; conditions: read-out: apparent Kd, compound concentrations: 100 nM and 1000 nM (sheet 'Samples'), n = 1
DYRK1A = test system: DYRK1A; set-up: species or system human, MV4-11 + K-562 + COLO205 + SK-N-BE2 + OVCAR-8; conditions: read-out: apparent Kd; compound concentrations: 100 nM and 1000 nM (sheet 'Samples'), CATDS: 4.0227920038392803E-2; n = 1
ILK = test system: ILK; set-up: species or system human, MV4-11 + K-562 + COLO205 + SK-N-BE2 + OVCAR-8; conditions: read-out: apparent Kd; compound concentrations: 100 nM and 1000 nM (sheet 'Samples'), CATDS: 5.1421329598879802E-2; n = 1
MAP2K2 = test system: MAP2K2; set-up: species or system human, MV4-11 + K-562 + COLO205 + SK-N-BE2 + OVCAR-8; conditions: read-out: apparent Kd; compound concentrations: 100 nM and 1000 nM (sheet 'Samples'), CATDS: 0.12895351362438101; n = 1
MAP3K1 = test system: MAP3K1; set-up: species or system human, MV4-11 + K-562 + COLO205 + SK-N-BE2 + OVCAR-8; conditions: read-out: apparent Kd; compound concentrations: 100 nM and 1000 nM (sheet 'Samples'), CATDS: 4.18687434788882E-2; n = 1
MDN1 = test system: MDN1; set-up: species or system human, MV4-11 + K-562 + COLO205 + SK-N-BE2 + OVCAR-8; conditions: read-out: apparent Kd; compound concentrations: 100 nM and 1000 nM (sheet 'Samples'), CATDS: 4.35192896952597E-2; n = 1
NNT = test system: NNT; set-up: species or system human, MV4-11 + K-562 + COLO205 + SK-N-BE2 + OVCAR-8; conditions: read-out: apparent Kd; compound concentrations: 100 nM and 1000 nM (sheet 'Samples'), CATDS: 0.130086313463294; n = 1
NQO1 = test system: NQO1; set-up: species or system human, MV4-11 + K-562 + COLO205 + SK-N-BE2 + OVCAR-8; conditions: read-out: apparent Kd, compound concentrations: 100 nM and 1000 nM (sheet 'Samples'), n = 1
PIK3C3 = test system: PIK3C3; set-up: species or system human, MV4-11 + K-562 + COLO205 + SK-N-BE2 + OVCAR-8; conditions: read-out: apparent Kd; compound concentrations: 100 nM and 1000 nM (sheet 'Samples'), CATDS: 4.45420285121335E-2; n = 1
PLK1 = test system: PLK1; set-up: species or system human, MV4-11 + K-562 + COLO205 + SK-N-BE2 + OVCAR-8; conditions: read-out: apparent Kd; compound concentrations: 100 nM and 1000 nM (sheet 'Samples'), CATDS: 0.280824965441342; n = 1
PSMC3 = test system: PSMC3; set-up: species or system human, MV4-11 + K-562 + COLO205 + SK-N-BE2 + OVCAR-8; conditions: read-out: apparent Kd; compound concentrations: 100 nM and 1000 nM (sheet 'Samples'), CATDS: 4.0647702260791799E-2; n = 1
RIOK2 = test system: RIOK2; set-up: species or system human, MV4-11 + K-562 + COLO205 + SK-N-BE2 + OVCAR-8; conditions: read-out: apparent Kd, compound concentrations: 100 nM and 1000 nM (sheet 'Samples'), n = 1
SMG1 = test system: SMG1; set-up: species or system human, MV4-11 + K-562 + COLO205 + SK-N-BE2 + OVCAR-8; conditions: read-out: apparent Kd; compound concentrations: 100 nM and 1000 nM (sheet 'Samples'), CATDS: 4.1869296169603699E-2; n = 1
STK10 = test system: STK10; set-up: species or system human, MV4-11 + K-562 + COLO205 + SK-N-BE2 + OVCAR-8; conditions: read-out: apparent Kd; compound concentrations: 100 nM and 1000 nM (sheet 'Samples'), CATDS: 4.6875467745806497E-2; n = 1
VDAC3 = test system: VDAC3; set-up: species or system human, MV4-11 + K-562 + COLO205 + SK-N-BE2 + OVCAR-8; conditions: read-out: apparent Kd; compound concentrations: 100 nM and 1000 nM (sheet 'Samples'), CATDS: 0.150958833754439; n = 1
AKT2 = test system: AKT2; set-up: species or system human, MV4-11 + K-562 + COLO205 + SK-N-BE2 + OVCAR-8; conditions: read-out: apparent Kd; compound concentrations: 100 nM and 1000 nM (sheet 'Samples'), CATDS: 0.10421017655023999; n = 1
MAP2K1 = test system: MAP2K1; set-up: species or system human, MV4-11 + K-562 + COLO205 + SK-N-BE2 + OVCAR-8; conditions: read-out: apparent Kd; compound concentrations: 100 nM and 1000 nM (sheet 'Samples'), CATDS: 0.110237039965707; n = 1
ZAK = test system: ZAK; set-up: species or system human, MV4-11 + K-562 + COLO205 + SK-N-BE2 + OVCAR-8; conditions: read-out: apparent Kd; compound concentrations: 100 nM and 1000 nM (sheet 'Samples'), CATDS: 0.14081253885296899; n = 1
ATM = test system: ATM; set-up: species or system human, MV4-11 + K-562 + COLO205 + SK-N-BE2 + OVCAR-8; conditions: read-out: apparent Kd; compound concentrations: 100 nM and 1000 nM (sheet 'Samples'), CATDS: 0.655973384718888; n = 1
ARAF = test system: ARAF; set-up: species or system human, MV4-11 + K-562 + COLO205 + SK-N-BE2 + OVCAR-8; conditions: read-out: apparent Kd; compound concentrations: 100 nM and 1000 nM (sheet 'Samples'), CATDS: 0.31382782577056201; n = 1
PIK3CB = test system: PIK3CB; set-up: species or system human, MV4-11 + K-562 + COLO205 + SK-N-BE2 + OVCAR-8; conditions: read-out: apparent Kd; compound concentrations: 100 nM and 1000 nM (sheet 'Samples'), CATDS: 0.29308113927572399; n = 1

Chain of Q6ZSR9 (Q6ZSR9 whole entry, looked up): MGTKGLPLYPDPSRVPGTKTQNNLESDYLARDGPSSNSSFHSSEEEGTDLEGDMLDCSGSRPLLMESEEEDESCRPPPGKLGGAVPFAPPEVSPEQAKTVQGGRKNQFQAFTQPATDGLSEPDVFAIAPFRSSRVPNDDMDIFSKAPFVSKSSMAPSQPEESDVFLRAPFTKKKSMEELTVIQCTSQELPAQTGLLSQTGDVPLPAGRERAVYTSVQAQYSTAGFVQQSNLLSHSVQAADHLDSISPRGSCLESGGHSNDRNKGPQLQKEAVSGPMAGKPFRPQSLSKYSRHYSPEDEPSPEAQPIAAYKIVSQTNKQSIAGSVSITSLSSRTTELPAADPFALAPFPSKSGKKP

## COc1cc(Nc2nccc(N3CCC(NC(=O)Nc4cccc(C(C)=O)c4)C3)n2)cc(OC)c1OC (stereo not shown) [GSK1379753A]
ADCK3; CATDS: 0.16868464966378999
  potency estimated from few doses: 1.38 µM
IRAK3
  potency estimated from few doses: 0.726 µM
LIMK1
  potency estimated from few doses: 1.85 µM
NEK1
  potency estimated from few doses: 2.14 µM
NUAK2
  potency estimated from few doses: 1.54 µM
Q6ZSR9
  potency estimated from few doses: 1.28 µM

## C[C@@H](Oc1cc(-n2cnc3ccc(OC[C@@H](O)CO)cc32)sc1C(N)=O)c1ccccc1Cl [GSK978744A]
ADCK3; CATDS: 5.9783524932330002E-2
  potency estimated from few doses: 0.691 µM
ADRBK1
  potency estimated from few doses: 1.3 µM
AKT1; CATDS: 4.0938746042506198E-2
  potency estimated from few doses: 2.16 µM
CSNK1A1; CATDS: 4.27416149593133E-2
  potency estimated from few doses: 1.86 µM
DYRK1A
  potency estimated from few doses: 2.31 µM
ILK
  potency estimated from few doses: 1.04 µM
MAP2K2
  potency estimated from few doses: 0.124 µM
MAP3K1
  potency estimated from few doses: 2 µM
MDN1
  potency estimated from few doses: 1.74 µM
NNT
  potency estimated from few doses: 0.122 µM
NQO1; CATDS: 0.14484490381839699
  potency estimated from few doses: 0.0998 µM
PIK3C3
  potency estimated from few doses: 1.62 µM
PLK1
  potency estimated from few doses: 0.0353 µM
PSMC3
  potency estimated from few doses: 2.22 µM
RIOK2; CATDS: 4.4447834501145103E-2
  potency estimated from few doses: 1.63 µM
SMG1
  potency estimated from few doses: 1.99 µM
STK10
  potency estimated from few doses: 1.37 µM
VDAC3
  potency estimated from few doses: 0.0928 µM

## COc1cccc(-n2cnc3c(N)ncnc32)c1 [SKF-97416]
ADCK3; CATDS: 0.45631454504768898
  potency estimated from few doses: 0.155 µM
AKT1; CATDS: 0.104224113270125
  potency estimated from few doses: 2.12 µM
AKT2
  potency estimated from few doses: 2.12 µM
CSNK1A1; CATDS: 0.102191451764392
  potency estimated from few doses: 2.24 µM
MAP2K1
  potency estimated from few doses: 1.83 µM
NQO1; CATDS: 0.123163223225838
  potency estimated from few doses: 1.4 µM
RIOK2; CATDS: 0.117096482211817
  potency estimated from few doses: 1.58 µM
ZAK
  potency estimated from few doses: 1.05 µM

## COc1ccc(CNC(=O)c2ccc(-c3cc(-c4nnc(C)o4)ccc3C)cc2)cc1 [GW701032X]
ADCK3; CATDS: 0.40395097893739401
  potency estimated from few doses: 0.731 µM
ATM
  potency estimated from few doses: 0.26 µM

## N#Cc1c(C(=O)c2ccccc2)cnn1-c1ccccc1 [RO1150868-000]
ADCK3; CATDS: 0.41640381160796702
  potency estimated from few doses: 0.51 µM
ARAF
  potency estimated from few doses: 0.875 µM
PIK3CB
  potency estimated from few doses: 1.02 µM
